Structures can show the parent of a compound that is named as a salt.
Tests used:
Assay in all cases: phenotypically active (imaging signature differs from DMSO and reproducible) at any of 0.3-9 uM (binary (1 = active, 0 = inactive)); higher = active
Settings in all cases: treatment time: 24 h
[1] = test system: A549-ACTB-RAB5A
Method in brief: (§1)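 Phenotypic activity depended on meeting both a deviation and a reproducibility criterion. The fifteen gene-edited A549, HepG2 and WPMY1 reporter lines were treated at 0.3, 1, 3 or 9 µM for 24 h, four wells each, then imaged live with features normalised to solvent control wells. Deviation required ≥3 of 4 wells past the 95th percentile of control Euclidean distances, and reproducibility a median replicate Pearson correlation above the 95th percentile of non-replicates.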

[2] = test system: A549-CANX-COX4
Method in brief: as §1

[3] = test system: A549-GM130-SQSTM1
Method in brief: as §1

[4] = test system: A549-TP53BP1-CLTA
Method in brief: as §1

[5] = test system: A549-TUBA1B-RELA
Method in brief: as §1

[6] = test system: HepG2-ACTB-RAB5A
Method in brief: as §1

[7] = test system: HepG2-CANX-COX4
Method in brief: as §1

[8] = test system: HepG2-GM130-SQSTM1
Method in brief: as §1

[9] = test system: HepG2-TP53BP1-CLTA
Method in brief: as §1

[10] = test system: HepG2-TUBA1B-RELA
Method in brief: as §1

[11] = test system: WPMY1-ACTB-RAB5A
Method in brief: as §1

[12] = test system: WPMY1-CANX-COX4
Method in brief: as §1

[13] = test system: WPMY1-GM130-SQSTM1
Method in brief: as §1

[14] = test system: WPMY1-TP53BP1-CLTA
Method in brief: as §1

[15] = test system: WPMY1-TUBA1B-RELA
Method in brief: as §1

Measured: phenotypically active

C#CCN(C)Cc1ccccc1 [pargyline]
inactive: [1] 0 | [2] 0 | [3] 0 | [4] 0 | [5] 0 | [6] 0 | [7] 0 | [8] 0 | [9] 0 | [10] 0 | [11] 0 | [12] 0 | [13] 0 | [14] 0 | [15] 0

CCN(CC)CC(=O)Nc1c(C)cccc1C [lidocaine]
inactive: [1] 0 | [2] 0 | [3] 0 | [4] 0 | [5] 0 | [6] 0 | [7] 0 | [8] 0 | [9] 0 | [10] 0 | [11] 0 | [12] 0 | [13] 0 | [14] 0 | [15] 0

O=C(/C=C/c1ccc(OCc2ccccc2)cc1)c1c(O)cc(OCc2ccccc2)cc1OCc1ccccc1 [4,2,4'-Tribenzyloxy-6'-hydroxychalcone]
inactive: [1] 0 | [2] 0 | [3] 0 | [4] 0 | [5] 0 | [6] 0 | [7] 0 | [8] 0 | [9] 0 | [10] 0 | [11] 0 | [12] 0 | [13] 0 | [14] 0 | [15] 0

COc1ncc2cc(C(=O)Nc3cc(C(=O)NCc4cccc(Cl)c4)ccc3Cl)c(=O)[nH]c2n1
inactive: [1] 0 | [2] 0 | [3] 0 | [4] 0 | [5] 0 | [6] 0 | [7] 0 | [8] 0 | [9] 0 | [10] 0 | [11] 0 | [12] 0 | [13] 0 | [14] 0 | [15] 0

CCCCCCCCCCCCCCCC(=O)C(F)(F)F
inactive: [1] 0 | [2] 0 | [3] 0 | [4] 0 | [5] 0 | [6] 0 | [7] 0 | [8] 0 | [9] 0 | [10] 0 | [11] 0 | [12] 0 | [13] 0 | [14] 0 | [15] 0

Cc1c(-c2ccccc2)oc2c(C(=O)OCCN3CCCCC3)cccc2c1=O [flavoxate]
inactive: [1] 0 | [2] 0 | [3] 0 | [4] 0 | [5] 0 | [6] 0 | [7] 0 | [8] 0 | [9] 0 | [10] 0 | [11] 0 | [12] 0 | [13] 0 | [14] 0 | [15] 0

CCCCN1C[C@H](O)[C@@H](O)[C@H](O)[C@H]1CO [Miglustat hydrochloride]
inactive: [1] 0 | [2] 0 | [3] 0 | [4] 0 | [5] 0 | [6] 0 | [7] 0 | [8] 0 | [9] 0 | [10] 0 | [11] 0 | [12] 0 | [13] 0 | [14] 0 | [15] 0

CCOC(=O)Nc1ccc2c(c1)N(C(=O)CCN1CCOCC1)c1ccccc1S2 [moracizine]
inactive: [1] 0 | [2] 0 | [3] 0 | [4] 0 | [5] 0 | [6] 0 | [7] 0 | [8] 0 | [9] 0 | [10] 0 | [11] 0 | [12] 0 | [13] 0 | [14] 0 | [15] 0

COC(=O)[C@H]1[C@H]2C[C@H]3c4[nH]c5ccccc5c4CCN3C[C@@H]2CC[C@@H]1O [Corynanthine hydrochloride]
inactive: [1] 0 | [2] 0 | [3] 0 | [4] 0 | [5] 0 | [6] 0 | [7] 0 | [8] 0 | [9] 0 | [10] 0 | [11] 0 | [12] 0 | [13] 0 | [14] 0 | [15] 0

CC(=O)N[C@@H]1[C@@H](O[C@H](C)C(=O)O)[C@H](O)[C@@H](CO)O[C@@H]1O [Muramic acid, N-acetyl]
inactive: [1] 0 | [2] 0 | [3] 0 | [4] 0 | [5] 0 | [6] 0 | [7] 0 | [8] 0 | [9] 0 | [10] 0 | [11] 0 | [12] 0 | [13] 0 | [14] 0 | [15] 0

CCn1c(=O)c2cc(C(N)=O)c(N)nc2n(C2CC2)c1=O
inactive: [1] 0 | [2] 0 | [3] 0 | [4] 0 | [5] 0 | [6] 0 | [7] 0 | [8] 0 | [9] 0 | [10] 0 | [11] 0 | [12] 0 | [13] 0 | [14] 0 | [15] 0

N#Cc1ccccc1OCC(O)CNCCNC(=O)Nc1ccccc1 (stereo not given)
inactive: [1] 0 | [2] 0 | [3] 0 | [4] 0 | [5] 0 | [6] 0 | [7] 0 | [8] 0 | [9] 0 | [10] 0 | [11] 0 | [12] 0 | [13] 0 | [14] 0 | [15] 0

— the supplement of paper PMC7411054
